The results in this text go back to PubChem BioAssay AID1508600 (Functional Genomics Laboratory (NCATS/FGL), 2020).

The whole screen tested about 53,000 sequences, of which about 3,700 (7%) were called active. Shown is part of a subset that was picked to be rich in actives. Unmarked numbers belong to inactive results.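 Rule for the calls: active = gene knockdowns whose robust z-score for IL-1 alpha signal is at least 2 or at most -2, so actives lie on both sides; inactive = the rest.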

The assay can be described thus: Components of the Cytosolic LPS Sensing Pathway: Gene Identification via Genome-wide siRNA Screen.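 Note: robust z of the log signal after scaling to non-targeting control siRNA wells of the plate.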 The conditions noted are these: RAW264.7 macrophages, IL-1a HTRF, actives lie on both sides, screened at 100 nM (by protocol), cells primed 5 h with Pam3CSK4 first. An outline of the steps: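 IL-1a HTRF of supernatants after 24 hour LipidA transfection of Pam3CSK4-primed (5 hours) RAW264.7 cells, 48h post-siRNA transfection (100 nM). Scores: percent of plate negative-control median, then log-based robust z-score.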
For the sequence GAGACACUUGUGCUGUAGGTT against F730035P03Rik, the z-score was 0.108.

For GCAGGUUUAACAACUUACUTT against Dmgdh, the z-score is 3.07 (active).

For GCUGUGGAGAAGUGCUACUTT against Lce1b, the z-score was -0.907.

As to GGAUAACGUAAUGAAGAUCTT against Fgfr1, the z-score was -0.866.

GGCGCACAAAGCUGUUCUUTT against Zbtb43: the z-score was -0.87.

Regarding GGGCAACUGUACGUACCAUTT against Cd93, the z-score is 0.0137.

Turning to GGGAAGAGAAUGAGAUAAATT against F7, the z-score was 3.22 (active).

Turning to GCCGACUCAUGGUUUAGAATT against Tmem18, the z-score was -0.0972.

Turning to GGAAAAUUGGCCAAAAUAATT against Pdcl, the z-score was -0.0308.

For the sequence GGGACAACCUGGAUGACAUTT against Coq6, the z-score is -0.0644.

On to GCCCGCUCUCGGAUUUUGATT against Htr1b, for which the z-score was 1.5.

For GCCAUGAUUUUCAUGUACGTT against Olfr711, the z-score was 0.241.

For CCAAUGAUAGACUUUAUACTT against Adgrv1, the z-score was -0.252.

Regarding “GGAGAACAUCAAGAACAAUTT against Ap2m1”, the z-score is 2.08 (active).

Turning to GGUCAGUCAACAUGAACUUTT against Acad9, the z-score is 0.0973.

For GGUGUAUGCGUCACUAGAATT against Rxra, the z-score was 0.0162.

For the sequence GGACAUCUGGUUAUGAAUGTT against B3galt6, the z-score is -0.111.

For the sequence GGUGAAGAAGGAGACAAAGTT against Tmem43, the z-score was 0.347.

Take GGAUACAUUCCAGACAUACTT against Map3k2: the z-score is -0.0192.

GGUCCUGGAAUCUCAAAAUTT against Entpd1: the z-score was -0.506.

For GGACAUUCUCUACCGAAUATT against Acsm1, the z-score is 2.04 (active).

GGCUCUGUAUCGGAAGGCUTT against Zc3h7a: the z-score is 0.817.

In the case of “CCAUGGUCUAGCACAGUGGTT against Cpn2”, the z-score was -0.079.

On to GCAACUUUAUAGCAGAAUCTT against Apbb3, for which the z-score was -0.874.

Turning to GAUCAUCACAGAGGUCCAGTT against Fabp6, the z-score is 0.308.

On to GCUCCUUGCUUGAUUCUACTT against BC107364, for which the z-score is 0.649.

On to GGAAGUCAAGAAAGUGGCCTT against H1f0, for which the z-score is -0.294.

Consider GGACUUCUAGAGAACUUGUTT against 2900092C05Rik, for which the z-score is -1.7.

Take GGAUUUAGGCCUUAUCAUCTT against Atf3: the z-score is -2.12 (active).

Turning to GCGUAAGCAGCAAGAUGGATT against Ash2l, the z-score is 1.21.

Take GGUCUGGAGACAAUCAUCATT against Rnf222: the z-score is -2.47 (active).

As to GGAAACUGCAUUCAAGCCATT against Apod, the z-score is -0.191.

With GGUUCAACACGAUGUUCGATT against Nr1i2, the z-score is 0.162.

With GCCAUCAAUGAUGUGCUCUTT against Zswim5, the z-score is -0.186.

Consider GGAUUAGGAAAGAGAGAACTT against 4930519G04Rik, for which the z-score is -1.43.

On to GGCCUAAGCAAGUUGCGCATT against Fbxl8, for which the z-score was 1.5.

As to GCUUUUAGAAUAAAGCUGATT against Fgl2, the z-score was 0.75.

GGUUCAGUAUAUCAUCUCUTT against Zfp335: the z-score is 2.69 (active).

Consider GGAAAAAUACUCCAUAUUCTT against Enam, for which the z-score was 0.0353.

For the sequence CCUCAAGAUAAACCGACAATT against Bard1, the z-score is 0.388.

As to GGAAUCAUCUGAACACACATT against Ctcf, the z-score was -2.18 (active).

Take GGACAGCAAGACCAACCUATT against Elavl2: the z-score was -1.87.

With GCCAACAAUAUAAUUCAAGTT against Abca5, the z-score was 1.64.

Take GGAGAAUGAAGAGUUAGACTT against Nfu1: the z-score was 0.608.

Take CCAAUGAUUUCCUGCUAAATT against Lst1: the z-score is 3.21 (active).

With GCGAACUUUUACAUUUCGATT against Gmpr, the z-score was 0.272.

GCAACACAAGUCAUGAAGUTT against Gabpb2: the z-score is 0.628.

As for GGAGCUUCUAGACUGUACCTT against Lrmp, the z-score was 2.03 (active).

Take CCUGGUUUACAUGUACGGGTT against Tap2: the z-score was 0.494.

Take CGAAAAGGUGUGGCCAUCATT against Eif4a3: the z-score is -0.664.

In the case of GGAUAUUAACUAUGGGUUUTT against Tlr2, the z-score is 0.605.

With GCUUGACGCGAACUUACCATT against Endog, the z-score was 2.35 (active).

For GGAAACUAAUUUCAAGCCUTT against Hat1, the z-score is 1.19.

Take GGAUUUUAGUGAAUUCCAUTT against Asah1: the z-score is 0.0675.

On to GGAAUAGUGGCUUCUUUUATT against Rsph3a, for which the z-score is -0.00182.

On to GGUGCAGGCCAUGAUUUACTT against C1qtnf4, for which the z-score is 2.65 (active).

In the case of GGCCAUUAACAGCAGUCUGTT against Kifc5b, the z-score was -1.71.

For the sequence GGAAAAUCAACAGCAUCAATT against Olfr661, the z-score is -0.642.

Consider GGACAUCAUGGACCUGAAGTT against Bmerb1, for which the z-score is -0.582.

In the case of GGAGAGUGCUGAUGUUCUGTT against Rhox6, the z-score was 2.26 (active).

Turning to “CCUUAGCAAUGGGAUUGAUTT against Rasl12”, the z-score is 0.448.

For GCAUACCUCCGUAUUGUGATT against Snx30, the z-score was -0.868.

On to GGUUAUGUGUUCCAUAGAUTT against Pcdhb13, for which the z-score is 0.248.

Regarding AUCUCUCCUGUUCUAACACTT against Olfr26, the z-score was -0.242.

On to GCAGUAUAAGAAUUUCAUGTT against Thada, for which the z-score was -0.325.

Turning to GCGUGAGCUUAAGAAGCAATT against Leng8, the z-score was 1.46.

Turning to GGUGGUAUCACCUCUAUCATT against Cfap52, the z-score is -2.49 (active).

On to GCUUCAGCCAUUUCACCUUTT against Rnaseh2c, for which the z-score is 0.108.

GCCGAUGAUACCAAACCGATT against Oser1: the z-score was 0.151.

On to GGUCCUAAAAUUUCCUCUUTT against Prdx3, for which the z-score is 0.854.

In the case of GGACAAAAUUAGACCUUUGTT against Arf2, the z-score was 0.47.

Consider GGCCAAGAAAAACUACUAUTT against Kcnk5, for which the z-score was -0.706.

As for GCAAUGAGGAGUAUAUGUATT against Rfx5, the z-score was 2.89 (active).

Turning to GGAGAAAUUCAAAAGGAAUTT against Ms4a6d, the z-score is -0.764.

In the case of GGAGAAAAUUGUCAAGAAGTT against Ift122, the z-score was -0.824.

As for “GGAUUUCUACAGGGUGUAUTT against Trim8”, the z-score was -1.19.

On to GGUGAUUCAGAUAAAAGAGTT against Mbtps1, for which the z-score was 0.265.

On to GGCAUACCUGGAGAAGUGUTT against Prr5l, for which the z-score was -2.31 (active).

Turning to GGUCACCCUCAAGUACCCUTT against Thop1, the z-score is -0.188.

With GGAAAAGAAGACCUACACCTT against Ppp1r1c, the z-score is -2.04 (active).

Regarding GGAAAUUGCACCUUUAAAGTT against Rnf130, the z-score is 0.335.

Turning to GCCAUAUGGGCAGAUGUUUTT against Sec24b, the z-score was -0.682.

On to GGGAAUUUGCUCCUGAAAGTT against Pcdhb6, for which the z-score is -0.936.

For the sequence GGACCAAGGGUUCAUAGCATT against Wdr35, the z-score was -0.137.

Regarding AGAGGAAGCUCGAAAACGGTT against Zrsr2, the z-score is -0.2.

On to GGAACUGAAGGGCAAUAUCTT against Kifc5b, for which the z-score was 1.99.

Regarding CCACACCAUAACAACAUUCTT against Olfr800, the z-score is -2.05 (active).

As to CCUGUCUGUUUGAGGACGUTT against Adora2a, the z-score was -0.701.

With CCAUUUACCUCAUAGGACCTT against Crb3, the z-score is -0.239.

For CCAAUUCCUGGGUGCACACTT against Olfr309, the z-score is -0.691.

In the case of GGCCAAGAAAAAAGAAAGATT against Slc22a2, the z-score is 0.126.

Regarding GCAUCUACCAUGGAAAUAUTT against Clcn7, the z-score was 0.053.

GGCAAGGUCAAGGACACCATT against Tcp11: the z-score was -0.77.

As for GGCGUAUUCUGGUAUCCAGTT against Celf1, the z-score is 2.08 (active).

Consider GGUGCAAGUUCCCAUUAUATT against Tpsab1, for which the z-score is -0.405.

Consider GGAUGCUCUCUUAAAUGGATT against Gbp6, for which the z-score was 0.327.

Regarding GGAAGACGGCAACUAUCCATT against Cyp2c50, the z-score is 1.23.

Take CCUCGAGUCACCAACAUCGTT against Stt3b: the z-score was -2.46 (active).

Turning to CCAAUCGAUACAUCAUUUUTT against Gmcl1, the z-score was 1.1.

GCUUAAUGCCUUGAAACGATT against Tsg101: the z-score is 1.9.

Take CCAACUGUGAUCAGUGAGCTT against Shank3: the z-score was -0.387.

Consider GGUGAAGCUGAAGAAGUACTT against Chst12, for which the z-score was 0.975.

Take GCUACAGACUGAACAAUGATT against Rbm17: the z-score was -2.08 (active).

In the case of GCAUAUGCUUUUACAACACTT against Zfp280c, the z-score is 0.252.

For GGGCCAACCCAGAAAAACATT against Plekha7, the z-score was -0.515.

Turning to CGAAGCUCAACAGAUUCCUTT against Prl7a2, the z-score was -0.278.

Take GGCUGUCAGAACCAACUACTT against Tshb: the z-score was 0.214.
